Paper PMC6792352, “Limited Chemical Structural Diversity Found to Modulate Thyroid Hormone Receptor in the Tox21 Chemical Library” (Environmental Health Perspectives, 2019)
Like-named read-outs stand apart in the source and are kept apart here.

Tested on: thyroid hormone receptor (endogenous TRα and TRβ)
Set-up: species or system GH3-TRE-Luc (rat pituitary); GH3-TRE-Luc luciferase reporter, antagonist mode against 1 nM T3, loss of signal, qHTS
[1] = read-out: Average AC50 (uM) GH3-TRE-Antag, antagonist mode, 1 nM T3, no GH3 cytotoxicity hit
[2] = read-out: Average AC50 (uM) GH3-TRE-Antag, antagonist mode, 1 nM T3, no GH3 cytotoxicity hit, Average AC50 (uM) GH3-TRE-Antag, 24 h

Q: `CC(=O)c1c(C)cc(C(C)(C)C)cc1C` [4'-tert-Butyl-2',6'-dimethylacetophenone] was tested. Which AC50 [1] did it give?
A: Its AC50 is 48.7 µM.

Q: How did the AC50 [1] turn out when `CC(C)=CCC[C@](C)(O)[C@@H]1CC=C(C)CC1` [Levomenol] was run?
A: The AC50 was 38 µM.

Q: Which AC50 [1] does the source give for `Cl/C=C\C[N+]12CN3CN(CN(C3)C1)C2` [Chloroallyl methenamine chloride] here?
A: The AC50 was 89.1 µM.

Q: For `CC(C)C(C(=O)OC(C#N)c1cccc(Oc2ccccc2)c1)c1ccc(OC(F)F)cc1` (centres unmarked) [Flucythrinate], which AC50 [1] is on record?
A: The AC50 was 32.5 µM.

Q: Which AC50 [2] does the source give for `CCCCCC[n+]1ccccc1` [1-Hexylpyridinium bromide] here?
A: Its AC50 is 62.1 µM.

Q: With `CCCCCCCCn1cc[n+](C)c1` [1-Methyl-3-octylimidazolium chloride] as the molecule, how does the AC50 [2] read?
A: The AC50 was 28.9 µM.

Q: Which AC50 [2] does the source give for `CCCCCCn1cc[n+](C)c1` [1-Hexyl-3-methylimidazolium tetrafluoroborate] here?
A: The AC50 was 56.1 µM.

Q: Which AC50 [2] does the source give for `CC(C)c1c(C(=O)Nc2ccccc2)c(-c2ccccc2)c(-c2ccc(F)cc2)n1CC[C@@H](O)C[C@@H](O)CC(=O)O` [Atorvastatin] here?
A: Its AC50 is 0.321 µM.
